ATG4B inh – ATG4B (human) cysteine protease inhibition. ATG4B cleavage of LC3-PLA2, NBD-HPC fluorescence, 1 h. inhibition, % at 8.33 µM. Q9Y4P1. AID 504462. 340,000 tested, 0.51% active; in the data active = inhibition above about 40%
Target sequence (Q9Y4P1 whole entry, looked up): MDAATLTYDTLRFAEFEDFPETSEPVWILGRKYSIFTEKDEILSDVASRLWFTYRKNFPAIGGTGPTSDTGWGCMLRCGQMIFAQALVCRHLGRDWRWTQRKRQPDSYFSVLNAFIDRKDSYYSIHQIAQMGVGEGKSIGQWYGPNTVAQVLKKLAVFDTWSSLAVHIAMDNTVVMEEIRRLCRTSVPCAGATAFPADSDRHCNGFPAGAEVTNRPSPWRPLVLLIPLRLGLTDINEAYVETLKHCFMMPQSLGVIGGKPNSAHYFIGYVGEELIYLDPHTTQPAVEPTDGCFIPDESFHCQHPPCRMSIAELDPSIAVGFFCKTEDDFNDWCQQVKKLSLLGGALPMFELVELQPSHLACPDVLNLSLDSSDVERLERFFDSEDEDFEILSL
Vif imaging – HIV Vif inhibition. HEK293T cells, Vif self-association by quenched fluorescence, imaging, 24 h. inhibition, % at 7.49 µM. 340,000 tested, 0.35% active. AID 602346; in the data active = inhibition above about 50%, passing the limit was not always enough; inconclusive = no clear call, values can overlap the other calls; inactive = below about 31%
CaV13 ICDI inh – Disruptors of the CACNA1D IQ motif to Ca2+-dependent inactivation inhibitor domain association, primary screening, Förster resonance energy transfer in intact living …; HEK cells, CFP/YFP FRET ICDI-IQ, plate reader, 10 min; percent FRET-ratio fall versus neutral wells; inhibition, % at 12.3 µM; 340,000 tested, 0.098% active;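 active = mean replicate inhibition of at least 30% and at least 1% of replicates passing that level; inconclusive = only one of the two criteria is met; inactive = neither criterion is met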
Pemphigus Ab inh – blocks pemphigus antibody binding to human desmoglein-3. DSG3-coupled beads, scFv-anti-DSG3-GFP binding, flow cytometry; hits give low values. AID 588358. binding (percent of control), % at 10 µM. 310,000 tested, 0.48% active. P32926;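 active = binding more than 3 SD below its plate's average and above zero; inconclusive = below that plate limit but binding exactly zero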;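 also: hits lower antibody fragment binding to DSG3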
Glyco luc inh – blocks N-linked glycosylation in D54 reporter cells; D54 ERlucT glycosylation luciferase reporter, 24 h; percent of 100 nM tunicamycin response; reporter increase, % at 12.5 µM; 360,000 tested, 0.23% active; AID 588692;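 active = mean luciferase reporter signal, scaled so untreated is 0 and the glycosylation-blocking control 100, at or above a set limit in every replicate; inconclusive = mean reaches the limit but not every replicate does; inactive = mean below the limit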;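 also: luciferase carries N-glycosylation sites so blocking glycosylation raises the light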
NSD2 inh – blocks human histone methyltransferase NSD2. O96028. NSD2 peptide methylation, AlphaScreen, 120 min. inhibition, % at 12.5 µM. 310,000 tested, 0.54% active. AID 743445
ATG4B confirm – ATG4B (human) inhibition, single-dose confirmed | shares compounds with ATG4B inh | ATG4B protease fluorescent substrate cleavage assay | inhibition, % at 8.33 µM | 320 tested, 92% active; in the data active = inhibition above about 39%
PLA2 counter – counter-screen for ATG4B inhibitors: human phospholipase A2 | shares compounds with ATG4B inh | purified PLA2, NBD-C6-HPC fluorescence, 45 min | inhibition, % at 8.33 µM | 1,600 tested, 66% active | AID 588402
Target sequence (P04054 whole entry, looked up): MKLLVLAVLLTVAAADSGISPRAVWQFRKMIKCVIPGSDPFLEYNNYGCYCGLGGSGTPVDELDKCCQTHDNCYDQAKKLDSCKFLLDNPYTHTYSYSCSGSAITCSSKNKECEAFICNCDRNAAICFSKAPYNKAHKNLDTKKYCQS
Large screens that a line does not name were inactive (follow-up assays come after a bar, where shown). This is a sample that favours compounds with a hit; in the whole collection about 1.9% have one here. Rule as the data show it, unless noted: active = inhibition above about 50%; inactive = the rest.

Cc1cccc(N=C2NC(=O)/C(=C/C=C/c3ccco3)S2)c1C	ATG4B inh 83 | PLA2 counter 51
CCCc1cc(-c2n[nH]c(=S)n2CC(C)C)cs1	none
COc1ccc(C(=O)N=C2SC3CS(=O)(=O)CC3N2c2ccccc2)cc1OC (stereo not drawn)	none
CCOC(=O)/C(C#N)=N/Nc1ccccc1C#N	none
CCNC(=S)N1CCN(c2nc(CC)nc3sc4c(c23)CCCC4)CC1	ATG4B inh 73 | PLA2 counter 83
COc1cc(C=NNc2ccc(S(=O)(=O)Nc3ccccc3C(=O)O)cc2[N+](=O)[O-])ccc1O	ATG4B inh 46 | PLA2 counter 63
S=C(NCc1ccco1)NC1CCCc2ccccc21 (stereo not drawn)	ATG4B inh 63 | PLA2 counter inactive
COc1cc(C(N)=O)ccc1OCc1ccccc1	none
O=C(O)c1ccccc1NS(=O)(=O)c1ccc(NNC(=S)Nc2ccc(OC(F)F)cc2)c([N+](=O)[O-])c1	ATG4B inh 51, NSD2 inh 110 (no result: Vif imaging) | PLA2 counter 64
Cc1ccccc1C(=O)c1cccn1CC(=O)NCCCN1CCc2ccccc2C1	none
Cc1ccc(OCC(=O)c2c(O)c3ccccc3oc2=O)cc1C	none (no result: CaV13 ICDI inh)
O=C(COC(=O)c1ccc([N+](=O)[O-])s1)Nc1ccc(F)cc1	none (no result: Pemphigus Ab inh, NSD2 inh)
CS(=O)(=O)c1ccc(Sc2nc3ccccc3[nH]2)c([N+](=O)[O-])c1	none (no result: Pemphigus Ab inh)
COc1ccc(C(CC(=O)NCc2ccccc2)C(C)C)cc1 (stereo not drawn)	ATG4B inh 46 | ATG4B confirm 59 | PLA2 counter inactive
Oc1ccc(Cl)cc1Sc1cc(Cl)ccc1O	ATG4B inh 47 | ATG4B confirm 59 | PLA2 counter inactive
CC1CCN(C2=C(NS(=O)(=O)c3ccccc3)C(=O)c3ccccc3C2=O)CC1	ATG4B inh 46 | PLA2 counter 65
COc1ccc(C)cc1S(=O)(=O)N1CCC2(CC1)OCCN2S(=O)(=O)c1cccs1	none
Cc1ccc(N=C2NC(=O)/C(=C/C=C/c3ccco3)S2)cc1	none
CC1CCCCN1CCCNc1ccc(C(CC(N)=O)NC(=O)Cc2ccc(Cl)cc2)cc1[N+](=O)[O-] (stereo not drawn)	none (no result: NSD2 inh)
O=C(Nc1ccc(Cc2ccncc2)cc1)c1ccc(S(=O)(=O)N2CCOCC2)cc1	none (no result: CaV13 ICDI inh)
C=C(C)Cn1c(SCC(=O)N/N=C/c2c(O)ccc3ccccc23)nc2ccccc2c1=O	ATG4B inh 41 | ATG4B confirm 56 | PLA2 counter inactive
Cc1cc(NC(=O)CSc2nc3c([nH]c4ccccc43)c(=O)n2-c2cccc(C(F)(F)F)c2)no1	Vif imaging 51 (no result: CaV13 ICDI inh, NSD2 inh)
C#CCCC(=O)c1ccccc1/C=[N+](\[O-])c1ccccc1	ATG4B inh 42 (no result: NSD2 inh) | PLA2 counter 62
C#CCCc1cscc1/C=[N+](\[O-])c1ccc(C(=O)OCC)cc1	none (no result: Vif imaging, NSD2 inh)
Cc1cc(C(=O)N/N=C/c2ccc(-c3cccc(Cl)c3Cl)o2)n[nH]1	ATG4B inh 50 | PLA2 counter inactive
O=C1C(Cl)=C(NCc2cccnc2)C(=O)c2ccccc21	none
Oc1c(Br)cc(Br)cc1C=Nc1ccc2c(c1)OCO2	ATG4B inh 63 | ATG4B confirm 48 | PLA2 counter inactive
Cc1cccc(NC(=O)c2cc(Cl)sc2Cl)c1C	none
CNC(=O)Nc1cccc(-c2cc(-c3c(Cl)cccc3Cl)no2)c1	ATG4B inh 59 (no result: Pemphigus Ab inh) | PLA2 counter 65
CN1C(=O)C(c2nnc(Nc3cccc4ccccc34)s2)C2CC1(C)Oc1ccccc12 (stereo not drawn)	ATG4B inh 89 | PLA2 counter 91
CN(CC(=O)Nc1ccc(Cl)c(C(F)(F)F)c1)C(=O)c1ccc(N2CCOCC2)c([N+](=O)[O-])c1	none (no result: Vif imaging)
N#C/C(=C\c1ccc(-c2ccccc2[N+](=O)[O-])o1)C(=O)Nc1nc(-c2cccs2)cs1	ATG4B inh 67 | PLA2 counter 76
O=S(=O)(c1ccc(Br)s1)N1CCc2ccccc2C1	ATG4B inh 57 | PLA2 counter inactive
COCCOc1ccc(C(F)(F)F)cc1NC(=O)CN1C(=O)NC2(CCc3ccccc32)C1=O (stereo not drawn)	ATG4B inh 99 | PLA2 counter inactive
COC(=O)Cc1[nH]n(-c2nc3ccccc3s2)c(=O)c1C(C)=Nc1ccc(Cl)cc1	none
COc1ccc(CNS(=O)(=O)c2ccc3c(c2)CC(C)N3C(=O)C2CC2)cc1 (stereo not drawn)	none
COc1cc(C(=O)OCc2csc(CC(=O)Nc3cc(C)ccc3C)n2)ccc1OC(F)F	none
Cc1ccc(S(=O)(=O)N(CC(=O)NCc2cccnc2)c2ccc(F)cc2)cc1	none
COc1ccc(-c2c(C#N)sc(C(N)=O)c2-c2ccc(OC)cc2)cc1	ATG4B inh 82 | PLA2 counter 85
Cc1nn(C)c(C(=O)Nc2ccc(Br)cc2F)c1Br	none
O=C(CN1CCN(C(=O)c2cc(C3CC3)nn2-c2ccccc2)CC1)Nc1ccc(F)cc1	none (no result: ATG4B inh)
C=C(C)Cn1c(SCC)nc2ccccc2c1=O	none (no result: CaV13 ICDI inh)
CC(C)(C)n1nc2c(c1NC(=O)c1ccccc1C(F)(F)F)CS(=O)(=O)C2	none
O=C(NC(=S)Nc1ccc(Cc2ccncc2)cc1)c1ccccc1F	ATG4B inh 52 (no result: Pemphigus Ab inh) | PLA2 counter 56
CCOc1ccc(NC(=O)c2ccc(NS(=O)(=O)c3cccc4cccnc34)cc2)cc1	none
CCN(CCNC(=O)C1CCCN(c2ncnc3c2nc2n3CCCCC2)C1)Cc1ccccc1 (stereo not drawn)	none
CCC(C)N(C(=O)COc1ccc(Br)cc1C=O)C1CCS(=O)(=O)C1 (stereo not drawn)	ATG4B inh 42 | ATG4B confirm 57 | PLA2 counter inactive
CCC(C)(C)C1CCc2c(sc(NC(=O)c3ccccc3C(=O)O)c2C#N)C1 (stereo not drawn)	ATG4B inh 71 | PLA2 counter 87
CC(=O)c1cc2c(cc1NC(=O)CCC1CCCC1)OCO2	none (no result: ATG4B inh, Vif imaging, Pemphigus Ab inh, Glyco luc inh)
Cc1c(Cl)c([N+](=O)[O-])nn1Cc1ccc(C(=O)N/N=C\c2cccc(Br)c2)o1	ATG4B inh 58 | PLA2 counter 68
CC1CCN(CC(=O)Nc2ccccc2-c2ccccc2)CC1	ATG4B inh 45 | PLA2 counter 69
Cc1cccc2cc(CN(Cc3cccs3)Cc3nnnn3Cc3ccccc3)c(=O)[nH]c12	ATG4B inh 49 | PLA2 counter 62
Cc1nc(N2CCC(C)CC2)c2oc3ccccc3c2n1	none (no result: CaV13 ICDI inh)
O=C(Nc1ccc(Cl)cc1)NC1CCCC1Cc1ccco1 (stereo not drawn)	none (no result: Vif imaging, CaV13 ICDI inh)
COc1ccc(NC(=O)c2ccco2)cc1NC(=O)c1c(OC)cccc1OC	ATG4B inh 46 | PLA2 counter 52
